Calls of active or inactive are those of the source. The call rests on the fitted dose curve; in most records, active means well fitted curve in the direction sought with a large enough effect; inconclusive means small, poorly fitted or top-dose-only effect, or another doubt; inactive means no such curve, though single readings can be large or run the other way.

The experiment can be described thus: Confirmatory Assay to Find Inhibitors of T. brucei phosphofructokinase: Cytotoxictity in MRC5. The conditions noted are these: cell viability; Potency: MRC5 cytotoxicity; series mostly up to 46.1 µM; activity change, negative = cytotoxicity: at the top concentration. The text has this:
Various species of the protozoan family Trypanosomatidae are responsible for a range of serious human diseases in tropical and subtropical areas of the world. […] Many of the disorders caused by trypanosomatids are fatal if left untreated, but most currently used drugs are inefficient and toxic.
Oxidative metabolism involving the mitochondrial tricarboxylic acid cycle and oxidative phosphorylation are repressed in these parasites, and recent RNA interference (RNAi) experiments have shown that even partial depletion of certain individual glycolytic enzymes can lead to the death of cultured parasites. One such glycolytic enzyme, phosphofructokinase (PFK), catalyzes the formation of fructose-1,6-bisphosphate (F1,6BP) and ADP from fructose-6-phosphate (F6P) and ATP, and in many metabolic circumstances makes an important contribution to the control of flux through the glycolytic pathway. As a specific glycolytic target, PFK is particularly attractive as it catalyzes the first irreversible step in glycolysis, and structural and kinetic studies have shown very substantial and essential differences from corresponding host enzymes, allowing for the discovery of parasite-selective inhibitors.
Confirmed qHTS active compounds were tested for toxicity against the MRC-5 human lung fibroblast cell lines. This line havs historically been used as representative human cells in in vitro Trypanosoma assays, and so provide a relevant surrogate for human cells in testing Tb PFK inhibitor toxicity.
NIH Chemical Genomics Center [NCGC]
NIH Molecular Libraries Probe Centers Network [MLPCN]
Assay Submitter (PI): Malcom Walkinshaw, University of Edinburg
MRC5 cells were dispensed into white solid 1536-microwell plates in 5 uL media (high glucose DMEM, 10% FBS) with a Thermo Multidrop. The plates were incubated at 37 degrees Celsius for 2 hours, and subsequently treated with compounds using the Kalypsys pin tool, delivering 23 nL of test compounds to each well. The plates were then incubated for an additional 72 hours at 37 degrees Celsius. Cytotoxicity was assessed by adding 2.5 uL of Cell-Titer Glo (Promega, Madison, WI) via Multidrop, incubating at room temperature for 10 min and reading luminescence on the Perkin Elmer ViewLux using a 1 second exposure and 1x binning. DMSO-treated cells were included as negative control, while media-only wells were used as a positive control equivalent to 100% cell toxicity for the sake of data normalization.
Consider `Cc1cc(NS(=O)(=O)c2ccc(NC(=O)Cc3ccc4ccccc4c3)cc2)no1`, for which the “activity change, negative = cytotoxicity” value is -14% (inactive).
On the same count and under the same terms, under `Cc1cc(NS(=O)(=O)c2ccc(NC(=O)Cc3ccc(Cl)c(C(F)(F)F)c3)cc2)no1` stands -18.9% (inactive); under `Cc1cc(NS(=O)(=O)c2ccc(NC(=O)Cc3cccc(Cl)c3)cc2)no1`, 4.81% (inactive).
On the same count and under the same terms, under `O=C(Cc1ccc(Cl)c(Cl)c1)Nc1ccc(S(=O)(=O)Nc2ccon2)cc1` stands -9.57% (inactive); under `Cc1cc(NC(=O)c2ccc(NC(=O)Cc3ccc(Cl)c(Cl)c3)cc2)no1`, -3.03% (inactive).
On the same count and under the same terms, as for `Cc1cc(N[S+](=O)([O-])c2ccc3cc(NC(=O)Cc4ccc(Cl)c(Cl)c4)ccc3c2)no1`, the figure is -4.84% (inactive).
As to `Cc1cc(NS(=O)(=O)c2ccc(NC(=O)Cc3ccc(Cl)c(Cl)c3)cc2)n(C)n1`, the “activity change, negative = cytotoxicity” value was -1.38% (inactive).
The same measure, in the same setting: under `Cc1cc(NC(=O)c2csc(NC(=O)Cc3ccc(Cl)c(Cl)c3)n2)no1` stands -17.8% (inactive).
Same read-out and setting: as for `O=C(Cc1ccc(Cl)c(Cl)c1)Nc1ccc(S(=O)(=O)O)cc1`, the figure is 0.694% (inactive); as for `Cc1cc(NS(=O)(=O)c2ccc(C(=O)NCc3ccc(Cl)c(Cl)c3)cc2)no1`, 9.63% (inactive); as for `Cc1cc(NS(=O)(=O)c2ccc(NC(=O)Cc3ccc(Cl)cc3)cc2)no1`, -2.34% (inactive).
The same measure, in the same setting: under `Cc1cc(NS(=O)(=O)c2cccc(NC(=O)Cc3ccc(Cl)c(Cl)c3)c2)no1` stands -9.42% (inactive); under `Cc1cc(NS(=O)(=O)C2CCN(C(=O)Cc3ccc(Cl)c(Cl)c3)CC2)no1`, 0.791% (inactive); under `O=C(Cc1ccc(Cl)c(Cl)c1)Nc1ccc(S(=O)(=O)Nc2ccn[nH]2)cc1`, -18% (inactive).
On to `O=C(Cc1ccc(Cl)c(Cl)c1)Nc1ccc(S(=O)(=O)Nc2cccc(O)c2)cc1`, for which the “activity change, negative = cytotoxicity” value was -10.7% (inactive).
On the same count and under the same terms, under `Cc1cc(NS(=O)(=O)c2ccc(N(C)C(=O)Cc3ccc(Cl)c(Cl)c3)cc2)no1` stands -5.01% (inactive); under `Cc1cc(NS(=O)(=O)c2ccc(NC(=O)Cc3ccc(Cl)c(F)c3)cc2)no1`, -4.95% (inactive).
The same measure, in the same setting: as for `Cc1cc(N[S+](=O)([O-])c2ccc(NC(=O)Cc3ccc(Cl)nc3)cc2)no1`, the figure is -2.33% (inactive); as for `Cc1cc(NS(=O)(=O)c2ccc(NC(=O)c3ccc(Cl)c(Cl)c3)cc2)no1`, -2.31% (inactive).
The same measure, in the same setting: under `CCOC(=O)c1cccc(NS(=O)(=O)c2ccc(NC(=O)Cc3ccc(Cl)c(Cl)c3)cc2)c1` stands 2.49% (inactive); under `Cc1cc(NS(=O)(=O)c2ccc(NC(=O)Cc3ccc(C)c(C)c3)cc2)no1`, -2.52% (inactive).
On to `Cc1cc(NS(=O)(=O)c2ccc(NC(=O)Cc3ccccc3)cc2)no1`, for which the “activity change, negative = cytotoxicity” value is -5.92% (inactive).
The same measure, in the same setting: as for `Cc1cc(NS(=O)(=O)c2ccc(NC(=O)Cc3ccc(Cl)cc3Cl)cc2)no1`, the figure is -0.204% (inactive); as for `COc1ccc(CC(=O)Nc2ccc(S(=O)(=O)Nc3cc(C)on3)cc2)cc1C`, -11.7% (inactive).
On the same count and under the same terms, under `O=C(Cc1ccc(Cl)c(Cl)c1)Nc1ccc(S(=O)(=O)Nc2cccc(C(=O)O)c2)cc1` stands 0.992% (inactive); under `Cc1cc(NS(=O)(=O)CCNC(=O)Cc2ccc(Cl)c(Cl)c2)no1`, 2.79% (inactive).
With `O=C(Cc1ccc(Cl)c(Cl)c1)Nc1ccc(S(=O)(=O)Nc2cncnc2)cc1`, the “activity change, negative = cytotoxicity” value was -26.7% (inactive).
Still for that read-out and setting: as for `COc1ccc(CC(=O)Nc2ccc(S(=O)(=O)Nc3cc(C)on3)cc2)cc1OC`, the figure is 1.47% (inactive).
Consider `Cc1cc(N(C)S(=O)(=O)c2ccc(NC(=O)Cc3ccc(Cl)c(Cl)c3)cc2)no1`, for which the Potency is 31.5 µM (active).
On to `Cc1cc(NS(=O)(=O)Cc2ccc(NC(=O)Cc3ccc(Cl)c(Cl)c3)cc2)no1`, for which the “activity change, negative = cytotoxicity” value is -0.53% (inactive).
The same measure, in the same setting: under `Cc1cc(NS(=O)(=O)c2ccc(NC(=O)CCc3ccc(Cl)c(Cl)c3)cc2)no1` stands 0.751% (inactive).
For the compound `Cc1cc(NS(=O)(=O)c2ccc(NC(=O)Cc3ccc(C)c(F)c3)cc2)no1`, the “activity change, negative = cytotoxicity” value was 0.152% (inactive).
Consider `Cc1cc(NS(=O)(=O)c2ccc(NC(=O)Cc3ccc(Cl)c(Cl)c3)cc2)on1`, for which the “activity change, negative = cytotoxicity” value was -19.8% (inactive).
The same measure, in the same setting: as for `Cc1cc(NS(=O)(=O)c2ccc(NC(=O)C(C)(C)c3ccc(Cl)c(Cl)c3)cc2)no1`, the figure is 1.51% (inactive).
The same measure, in the same setting: as for `Cc1cc(NS(=O)(=O)c2ccc(NC(=O)Cc3ccc(Cl)c(Cl)c3)cc2)no1`, the figure is -32.7% (inactive); as for `Cc1cc(NS(=O)(=O)c2ccc(NCCc3ccc(Cl)c(Cl)c3)cc2)no1`, 4.6% (inactive); as for `Cc1cc(NS(=O)(=O)c2ccc(NS(=O)(=O)Cc3ccc(Cl)c(Cl)c3)cc2)no1`, 2.37% (inactive).
Still for that read-out and setting: as for `O=C(Cc1ccc(Cl)c(Cl)c1)Nc1ccc(S(=O)(=O)Nc2ccc(C(=O)O)cc2)cc1`, the figure is -7.09% (inactive); as for `O=C(Cc1ccc(Cl)c(Cl)c1)Nc1ccc(S(=O)(=O)Nc2ccccc2)cc1`, -16.9% (inactive).
